This excerpt belongs to a sample that is enriched for hits.
FECH block – inhibitors of human ferrochelatase, primary screen, biochemical, purified FECH, Ni-mesoporphyrin absorbance; Ferrochelatase, mitochondrial (Homo sapiens), P22830; calls only at 10 µM (by protocol); actives 3.3% (n = 20,000); Ni-mesoporphyrin absorbance 550 nm;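 active = enzyme reaction rate more than 3 SD below the solvent-only control wells on the same plate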;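 note: lower slope than DMSO wells means FECH inhibition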
Target sequence (P22830 whole entry, looked up): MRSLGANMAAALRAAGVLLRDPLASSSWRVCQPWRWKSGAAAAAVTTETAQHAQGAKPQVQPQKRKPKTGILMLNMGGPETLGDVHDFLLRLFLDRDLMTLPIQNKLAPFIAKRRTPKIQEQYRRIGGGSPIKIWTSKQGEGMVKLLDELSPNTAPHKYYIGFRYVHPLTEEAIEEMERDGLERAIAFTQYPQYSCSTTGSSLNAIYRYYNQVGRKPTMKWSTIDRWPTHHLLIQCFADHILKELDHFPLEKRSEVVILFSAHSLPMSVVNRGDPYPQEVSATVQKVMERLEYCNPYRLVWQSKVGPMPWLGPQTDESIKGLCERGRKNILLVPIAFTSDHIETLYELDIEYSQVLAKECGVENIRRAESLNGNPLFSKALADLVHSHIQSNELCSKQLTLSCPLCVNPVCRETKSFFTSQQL
* hit, by the source's call; i = inactive; + = active, no number.

SMILES	FECH block
Cc1ccc(CN2CCCN(CC(N)=O)S2(=O)=O)cc1	i
NC(=O)c1ccccc1NC(=O)c1cccn(Cc2cccc(Cl)c2)c1=O	i
Cc1ccc(C)c(CN2CCCN(Cc3ccccc3)S2(=O)=O)c1	i
c1cc2c(cc1-c1ccc3c(c1)OCCO3)CNCC2	i
c1ccc2[nH]c(C3NCCc4[nH]cnc43)nc2c1 (configuration not stated)	+
